Source: PubChem
A selection: hits, their analogues and other compounds. The true share with any hit is near 1.3%.
GRP78 ERSR act: induces the endoplasmic reticulum stress response in human glioma cells; U87-MG GRP78 promoter luciferase reporter, 16 h; Potency, µM, actives largely listed as activators; 420,000 tested, 0.02% active; also: series mostly up to about 76 µM; nearly all actives have a fitted effect of over 35% in size
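ERSR induction read as luciferase luminescence (Bright-Glo, 10 min at room temperature) in stably transfected human U87-MG glioma cells exposed to compounds for 16 h, using GRP78 as sensor.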
FEN1 inh-1: blocks human flap endonuclease 1 | Recombinant FEN1 flap cleavage, fluorescence, 15 min | 390,000 tested, 0.35% active | P39748 | AID 588795 | Potency, µM (titrated, usually from 114 µM), hits mostly inhibitors; also: nearly all actives have a fitted effect of over 65% in size
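Quantitative HTS format: each compound was titrated, incubated with 10 nM nuclease for 15 min at room temperature, then challenged with flap substrate at 50 nM final. Signal change over 15 min gave concentration–effect curves.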
WRN helicase inh: blocks human WRN helicase. Q14191. WRN helicase unwinding, fluorescent forked duplex, kinetic. Potency, µM (top dose mostly 114 µM), usual class: inhibitors. 360,000 tested, 0.46% active; also: nearly all actives have a fitted effect of over 55% in size
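WRN at 20 nM final was preincubated with compound for 15 min at room temperature; reaction started with 100 nM forked duplex oligonucleotide carrying fluorophore and quencher plus 2 mM ATP (final). Unwinding followed kinetically by red fluorescence (ex 525/em 598 nm).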
PI5P4Ka inh: PI5P4K alpha (human) kinase inhibition | PI5P4Kalpha enzyme, ADP-Glo luminescence, 60 min; stronger effect = lower value | max response, % | P48426 | 330,000 tested, 1.2% active; active = max response of -50% or lower; inconclusive = between -30% and -50%; inactive = -30% or higher; also: value at the top dose of about 77 µM
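Single end-point luminescence (ADP-Glo) quantified ADP from PI5P4Kalpha turnover; ATP 5 microM final, 1 h at RT, 0.1% CHAPS and 0.28 mM EGTA in HEPES pH 7.4.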
Tb PGK inh: inhibitors of T. brucei phosphoglycerate kinase | PGK/GAPDH coupled, Kinase-Glo luminescence, 60 min | 380,000 tested, 0.043% active | P07378 | Potency, µM (top dose mostly 57.5 µM), actives largely listed as inhibitors; also: nearly all actives have a fitted effect of over 60% in size
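Recombinant glycosomal PGK reaction used 1,3-bisphosphoglycerate generated in-well by GAPDH (100nM final) in 100mM TEA pH 7.6, 5mM MgCl2, 0.01% Tween-20. After 60 minutes at room temperature, ATP was read by Kinase-Glo Plus luminescence end-point.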
Pin1 inhibitor: inhibitors of human Pin1 | Potency, µM (titrated, usually from 115 µM), most hits filed as inhibitors | 390,000 tested, 0.009% active | Q13526 | Pin1 FP peptide displacement, HiFluor488, 10 min; active = well fitted inhibition curve with a large enough effect in the polarisation, with a control signal flat, not every such curve was filed as active; inconclusive = small, poorly fitted or top-dose-only effect, or effect the other way, or a change in a side signal; inactive = no such curve, though single readings can be large or run the other way; the % refers to the polarisation
FEN1 inh-2: confirmation of human FEN1 inhibitors. shares compounds with FEN1 inh-1. FEN1 flap cleavage, TAMRA/BHQ2 fluorogenic DNA substrate. Potency, µM, actives largely listed as inhibitors. 880 tested, 79% active; also: nearly all actives have a fitted effect of over 60% in size
Hits are given with their value; – = inactive; ? = inconclusive; · = no result shown; [ ] = remark or other dose. Unless noted, calls follow the shape of the dose curve; as a rule, active = well fitted curve in the direction sought with a large enough effect; inconclusive = small, poorly fitted or top-dose-only effect, or another doubt; inactive = no such curve, though single readings can be large; an effect the other way counts as inactive or inconclusive.

SMILES	GRP78 ERSR act	FEN1 inh-1	WRN helicase inh	PI5P4Ka inh	Tb PGK inh	Pin1 inhibitor	FEN1 inh-2
NC(N)=Nc1nc(-c2ccccc2)c2ccccc2n1	–	?	–	–	–	–	?
NC(=S)NN=Cc1ccc(-c2ccc(S(=O)(=O)Nc3ncccn3)cc2)o1	–	79µM	25µM	-55	–	?	24
CC(C)(C)NC(=O)C(c1ccncc1)N(C(=O)C1CSC(=O)C1)c1ccccc1 (stereo not given)	–	–	–	–	–	–	·
Cc1ccc(NC(=O)CN2C(=O)S/C(=C\c3cc(Cl)c(OCC(=O)O)c(Cl)c3)C2=O)cc1	–	45µM	–[11.6 µM]	?	?	·	76
O=C(CSc1ccsc1[N+](=O)[O-])NCc1ccccc1	–	–	–[11.6 µM]	?	–	–	?
CCC(=O)OC1(C)C(=O)C=C2C=C(CCCC(=O)OC)OC=C2C1=O (stereo not given)	–	?	–[11.6 µM]	?	–	?	·
CCN1/C(=C/c2ccc3cc(C)ccc3[n+]2CC)Sc2cc(C)ccc21	–	?	50.1µM	–	–	?	7.57
COc1cc(=O)n2c(c1C(=O)N(C)Cc1nccs1)CCN(Cc1ccc(F)c(F)c1)CC2	–	·	·	·	·	·	·
CNc1nc(NCc2ccc(C)cc2C)c2sccc2n1	–	·	–	–	·	·	·
O=C(O)c1cc(Cl)ccc1-c1ccc(/C=C/c2cc(C(F)(F)F)[nH]c(=O)n2)o1	–	?	?	-53	–	?	60
Cc1ncc2c(c1CNC(=O)c1ccccc1F)CCN(C(=O)c1[nH]c3ccc(Cl)cc3c1C)C2	–	·	·	·	·	·	·
O=c1nc2c(O)cccn2c2c1c(=O)[nH]c1ccccc12	–	56µM	?	-58	–	?	34
Cc1cc2c(s1)c1cnn(Cc3cc(F)ccc3C)c(=O)c1n2C	·	·	·	·	·	–	·
CSc1nnc(CNS(=O)(=O)c2ccc(F)cc2F)n1-c1ccccc1C	–	·	·	·	·	·	·
CN(C)CCNc1ccc2nnn3c4ccc(O)cc4c(=O)c1c23	–	12.6µM	–[11.6 µM]	–	–	–	8.49
COc1ccccc1/C=N/Nc1cc(C)nc2ccc(C)cc12	–	–	–	–	–	–	·
O=C(O)COc1ccc(C(=O)c2cccs2)c(Cl)c1Cl	–	·	·	·	·	·	·
Cc1nc2ccccc2c2nc3ccccc3n12	–	22µM	–	·	–	–	27
C=CCOc1ccc(Br)cc1/C=C1/SC(=Nc2ccc(C(=O)O)cc2)NC1=O	–	25µM	–[11.6 µM]	-72	?	–	?
O=S1(=O)N=C(Oc2ccc(Cl)cc2)c2ccccc21	·	·	·	·	·	–	·
CN(C)CCCNC(=O)c1ccc(-c2cc(O)c3ncccc3c2)cc1	–	50µM	·	·	–	–	?
NC(=S)NN=Cc1nccc2ccccc12	–	–	–	–	–	–	·
CN1[C@@H]2CCC[C@@H]1CC(NC(=O)c1nn(C)c3ccccc13)C2 (stereo not given in full)	–	·	·	·	·	·	·
CN(Cc1cccs1)c1ncnc2ccc(-c3ccc4cn(C)nc4c3)cc12	·	·	·	·	·	–	67
Cc1ccc(NC(=O)COC(=O)c2ccc([N+](=O)[O-])o2)cc1S(=O)(=O)N1CCCCC1	–	?	–	–	–	–	26.9
O=C1CCc2cc(S(=O)(=O)Nc3ccccn3)ccc2N1	·	·	·	·	·	–	·
O=C(Nc1ccccc1)Nc1nc(Nc2cc(F)cc(F)c2)nc(NC2CCCC2)n1	·	·	·	·	·	–	·
CC(=O)c1cccc(NC(=O)c2ccc([N+](=O)[O-])o2)c1	?	–	–[11.6 µM]	–	–	–	42.6
O=C(O)CN1C(=O)/C(=C\c2cc(Br)ccc2OCc2ccc([N+](=O)[O-])cc2)SC1=S	–	?	?	-71	?	·	85
COC(=O)[C@@H]1C[C@@H](NC(=O)c2cnsn2)CN1Cc1ccc(Cl)cc1	–	·	·	·	·	·	·
